# In PubChem BioAssay (Tox21):
# Values joined by “and” are separate entries in the source; they are usually repeats but may differ in a detail not shown here. Equal values may be shown once. A number with no mark means an inactive call. Records with an inconclusive call do not appear. Entries that show only a call come without a potency. Active and inactive are the calls of the source. Unless noted, calls follow the shape of the dose curve; as a rule, active = well fitted curve in the direction sought with a large enough effect in the repeat runs; inconclusive = weak or mixed curves; inactive = no such curve, though single readings can be large; an effect the other way counts as inactive or inconclusive.
# Columns and labels:
# [1] = qHTS assay to identify small molecule agonists of the estrogen receptor alpha (ER-alpha) signaling pathway in the presence of an antagonist - cell viability counter screen (AID 1259386);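 also: series mostly up to about 92 µM; cells exposed to compounds for 22 h at 37 °C before the viability read; nearly all actives have a fitted effect of over 30% in size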
# In short: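 The test measures whether compounds kill ER-alpha reporter cells (VM7Luc4E2) under antagonist co-treatment (ICI-182,780, 10.0nM). Fluorescence from CellTiter-Fluor is read after a 22hr exposure.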
# [2] = biological target: Progesterone receptor (Homo sapiens) (UniProt P06401); test: qHTS assay to identify small molecule agonists of the progesterone receptor (PR) signaling pathway (AID 1346784; calls by dose curve; also: nearly all actives have a fitted effect of over 30% in size)
# In short: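 The screen uses PR-UAS-bla HEK 293T cells in charcoal-stripped serum (2%). Compounds are applied for 16 hr at 37C after a 6 hr pre-incubation, and reporter activity is detected with a FRET beta-lactamase substrate after 2 hr at room temperature.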
# [3] = biological target: Progesterone receptor (Homo sapiens) (UniProt P06401); test: qHTS assay to identify small molecule antagonists of the progesterone receptor (PR) signaling pathway (AID 1346795; active = well fitted inhibition curve with a large enough effect in the signal ratio in the repeat runs, not every such curve was filed as active; the % refers to the signal ratio)
# In short: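 After 6 hr plating at 37C in 2% stripped-serum medium, PR-UAS-bla HEK293T cells got compounds, then 1 nM R5020. Sixteen hours later, LiveBLAzer substrate was applied for 2 hr at room temperature and fluorescence was recorded.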
# [4] = qHTS assay to identify small molecule antagonists of the progesterone receptor (PR) signaling pathway - cell viability counter screen (AID 1346798); also: series mostly up to about 92 µM; nearly all actives have a fitted effect of over 50% in size
# In short: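 Viability was determined by ATP-based luminescence (CellTiter-Glo) in PR-UAS-bla HEK293T cells cultured in 2% charcoal-stripped serum and incubated 16 hr with compounds under R5020 stimulation.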
# [5] = qHTS assay to identify small molecule agonists of the progesterone receptor (PR) signaling pathway - cell viability counter screen (AID 1346799; calls by dose curve; also: nearly all actives have a fitted effect of over 45% in size)
# In short: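 Viability was scored by ATP luminescence (CellTiter-Glo, 30 min, room temperature) in the same wells used for the reporter readout, after 16 hr compound exposure of PR-UAS-bla HEK293T cells.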
# [6] = qHTS assay to identify small molecule agonists of the TGF-beta/Smad signaling pathway - cell viability counter screen (AID 1346829); also: top concentration of the series differs between compounds; nearly all actives have a fitted effect of over 45% in size
# In short: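 HEK 293T SBE-bla line, 5 hr compound exposure at 37 C, multiplexed CellTiter-Glo viability read by luminescence.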
# [7] = qHTS assay to identify small molecule agonists of the TGF-beta/Smad signaling pathway (AID 1346859; active = well fitted activation curve with a large enough effect in the signal ratio in the repeat runs, not every such curve was filed as active; the % refers to the signal ratio; also: series mostly up to about 77 µM)
# In short: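 Dual-wavelength fluorescence (460/530 nm emission) quantified beta-lactamase expression under the Smad binding element in HEK 293T cells following 5 hr compound treatment at 37 C.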
# [8] = biological target: Thyrotropin-releasing hormone receptor (Homo sapiens) (UniProt P34981); test: qHTS assay to identify small molecule antagonists of the thyrotropin-releasing hormone receptor (TRHR) signaling pathway (AID 1346877; active = well fitted inhibition curve with a large enough effect in the repeat runs, not every such curve was filed as active; also: series mostly up to about 51 µM)
# In short: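 Overnight-plated (18 h, 37 °C) HEK293 cells expressing TRHR were dye-loaded 2 h, treated with compound, then stimulated with TRH at 1 nM final. Fluorescence intensity was captured every second for 3 min.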
# [9] = biological target: Thyrotropin-releasing hormone receptor (Homo sapiens) (UniProt P34981); test: qHTS assay to identify small molecule agonists of the thyrotropin-releasing hormone receptor (TRHR) signaling pathway (AID 1346891; calls by dose curve;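 also: HEK293 cells expressing TRHR with calcium dye readout; series mostly up to about 58 µM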)
# In short: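 Kinetic fluorescence (3 min, 1 s intervals) reported intracellular calcium after compound transfer onto TRHR-Hek293 cells pre-loaded with dye for 2 h at 37 °C.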
# [10] = Human pregnane X receptor (PXR) small molecule agonists, qHTS cell viability counter screen (AID 1346977); also: nearly all actives have a fitted effect of over 50% in size
# In short: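 HepG2 cells stably carrying the PXR-Luc reporter are cultured with 5% charcoal-stripped FBS and treated with compounds for 24hr. CellTiter-Fluor is added at 23hr and fluorescence is read after 1hr.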
# [11] = Caspase-3/7 induction in HepG2 cells by small molecules, qHTS assay (AID 1346978); also: nearly all actives have a fitted effect of over 15% in size
# In short: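 Caspase-3/7 induction was measured by Caspase-Glo 3/7 luminescence (30 min, room temperature) after a 17 hr compound exposure of wild-type HepG2 cells seeded at 2,000 per well and pre-incubated 5 hr.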
# [12] = Caspase-3/7 induction in CHO-K1 cells by small molecules, qHTS cell viability counter screen (AID 1346979); also: nearly all actives have a fitted effect of over 35% in size; also: potency is read from the fitted curve at half-maximal effect
# In short: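 Seeding: 1,500 CHO-K1 cells/well. Rest: 5hr, 37C. Treatment: compounds in DMSO, 16hr. Read: CellTiter-Fluor, 1hr, fluorescence.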
# [13] = Caspase-3/7 induction in CHO-K1 cells by small molecules, qHTS assay (AID 1346980); also: nearly all actives have a fitted effect of over 15% in size
# In short: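 Luminescent Caspase-Glo 3/7 read (30min, room temperature) quantified apoptosis induction. Cells were wild-type CHO-K1, treated with compound for 17hr at 37 C and 5% CO2.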
# [14] = Caspase-3/7 induction in HepG2 cells by small molecules, qHTS cell viability counter screen (AID 1346981); also: series mostly up to about 92 µM; nearly all actives have a fitted effect of over 30% in size
# In short: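 Treatment of HepG2 cells with DMSO-delivered compounds ran 16 hr at 37 C following a 5-hr pre-incubation of 2,000 cells/well. CellTiter-Fluor fluorescence, read after 1 hr, served as the viability measure in a qHTS format.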
# [15] = biological target: Nuclear receptor subfamily 1 group I member 2 (Homo sapiens) (UniProt O75469); test: Human pregnane X receptor (PXR) small molecule agonists, qHTS assay (AID 1346982); also: nearly all actives have a fitted effect of over 35% in size
# In short: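 Stable HepG2 line reporting PXR-mediated CYP3A4 expression via luciferase. Treatment: 24 hr with compounds in DMSO at 37 C. Detection: ONE-Glo luminescence.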
# [16] = qHTS assay to identify small molecule antagonists of the TGF-beta/Smad signaling pathway - cell viability counter screen (AID 1346824); also: nearly all actives have a fitted effect of over 50% in size
# In short: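 Cytotoxicity counter-screen run in the same wells as the beta-lactamase Smad reporter read: CellTiter-Glo luminescence after 30 min at room temperature. HEK 293T SBE-bla cells had 5 hr compound exposure at 37 C with TGF-beta1 (0.25 ng/mL stock).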
# [17] = biological target: Nuclear receptor subfamily 1 group I member 2 (Rattus norvegicus) (UniProt Q9R1A7); test: Rat pregnane X receptor (rPXR) activation by small molecules, qHTS assay (AID 1346983); conditions: rPXR luciferase reporter cells, One-Glo luminescence, 24 h; max activation: stronger effect = higher value; also: nearly all actives have a fitted effect of over 20% in size
# In short: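 Luminescent readout (One-Glo luciferase, 30 min room temperature) followed 24 hr compound treatment at 37 C of rPXR cells plated 2,000 per well and preincubated 5hr; qHTS format with compounds delivered in DMSO.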
# [18] = biological target: Nuclear receptor subfamily 1 group I member 2 (Homo sapiens) (UniProt O75469); test: CYP3A4 induction through human pregnane X receptor (PXR) by small molecules, qHTS assay (AID 1346984); also: nearly all actives have a fitted effect of over 40% in size
# In short: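 After 24 h at 37C with compound, DPX-2 cells (HepG2, co-transfected PXR response element and CYP3A4 promoter-luciferase) got 3uM final P450-Glo Luciferin-IPA for 3 h; One-Glo luminescence followed.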
# [19] = biological target: Nuclear receptor subfamily 1 group I member 2 (Homo sapiens) (UniProt O75469); test: Human pregnane X receptor (PXR) activation by small molecules, qHTS assay (AID 1346985); also: nearly all actives have a fitted effect of over 40% in size
# In short: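 DPX-2 cells (HepG2 co-transfected with a PXR response element and a CYP3A4-promoter luciferase construct) were seeded at 2,000 per well, rested 5 hr at 37C, then exposed to DMSO-dissolved compounds for 24 hr. Activation was read as luciferase luminescence.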
# Progesterone receptor (Homo sapiens), sequence (P06401 whole entry, looked up): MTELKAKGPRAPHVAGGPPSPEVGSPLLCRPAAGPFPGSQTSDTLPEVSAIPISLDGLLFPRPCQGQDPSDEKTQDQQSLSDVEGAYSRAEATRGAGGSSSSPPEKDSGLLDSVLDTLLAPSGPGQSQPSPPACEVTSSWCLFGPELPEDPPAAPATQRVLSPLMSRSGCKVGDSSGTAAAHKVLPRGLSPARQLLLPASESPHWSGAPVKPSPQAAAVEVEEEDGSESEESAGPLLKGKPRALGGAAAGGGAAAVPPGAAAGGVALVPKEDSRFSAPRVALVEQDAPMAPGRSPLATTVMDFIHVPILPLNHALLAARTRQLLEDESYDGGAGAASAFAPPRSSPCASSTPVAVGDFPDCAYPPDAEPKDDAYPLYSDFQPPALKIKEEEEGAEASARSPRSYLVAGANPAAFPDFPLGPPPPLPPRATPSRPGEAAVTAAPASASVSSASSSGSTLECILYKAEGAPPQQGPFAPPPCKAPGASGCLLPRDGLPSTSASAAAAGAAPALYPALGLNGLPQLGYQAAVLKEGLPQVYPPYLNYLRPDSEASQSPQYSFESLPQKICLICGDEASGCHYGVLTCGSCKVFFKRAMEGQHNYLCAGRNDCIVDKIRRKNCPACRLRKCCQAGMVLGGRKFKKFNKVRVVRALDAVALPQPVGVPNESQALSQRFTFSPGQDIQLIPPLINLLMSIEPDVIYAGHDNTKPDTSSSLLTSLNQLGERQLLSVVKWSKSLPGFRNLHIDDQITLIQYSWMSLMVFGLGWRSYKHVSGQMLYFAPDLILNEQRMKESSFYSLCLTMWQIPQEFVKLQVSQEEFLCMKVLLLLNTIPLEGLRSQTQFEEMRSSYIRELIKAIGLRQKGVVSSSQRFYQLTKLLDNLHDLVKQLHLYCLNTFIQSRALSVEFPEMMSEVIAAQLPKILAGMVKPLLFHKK
# Thyrotropin-releasing hormone receptor (Homo sapiens), sequence (P34981 whole entry, looked up): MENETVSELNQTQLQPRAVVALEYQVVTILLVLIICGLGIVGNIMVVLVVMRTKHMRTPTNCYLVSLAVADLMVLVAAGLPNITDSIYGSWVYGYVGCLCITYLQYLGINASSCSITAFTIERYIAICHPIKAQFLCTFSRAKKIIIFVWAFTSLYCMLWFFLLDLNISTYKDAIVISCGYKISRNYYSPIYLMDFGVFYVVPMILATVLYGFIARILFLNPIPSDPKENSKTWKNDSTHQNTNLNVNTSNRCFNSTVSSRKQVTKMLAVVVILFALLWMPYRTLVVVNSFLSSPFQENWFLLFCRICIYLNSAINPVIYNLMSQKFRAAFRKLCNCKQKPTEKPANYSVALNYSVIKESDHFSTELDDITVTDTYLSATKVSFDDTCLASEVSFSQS
# Nuclear receptor subfamily 1 group I member 2 (Rattus norvegicus), sequence (Q9R1A7 whole entry, looked up): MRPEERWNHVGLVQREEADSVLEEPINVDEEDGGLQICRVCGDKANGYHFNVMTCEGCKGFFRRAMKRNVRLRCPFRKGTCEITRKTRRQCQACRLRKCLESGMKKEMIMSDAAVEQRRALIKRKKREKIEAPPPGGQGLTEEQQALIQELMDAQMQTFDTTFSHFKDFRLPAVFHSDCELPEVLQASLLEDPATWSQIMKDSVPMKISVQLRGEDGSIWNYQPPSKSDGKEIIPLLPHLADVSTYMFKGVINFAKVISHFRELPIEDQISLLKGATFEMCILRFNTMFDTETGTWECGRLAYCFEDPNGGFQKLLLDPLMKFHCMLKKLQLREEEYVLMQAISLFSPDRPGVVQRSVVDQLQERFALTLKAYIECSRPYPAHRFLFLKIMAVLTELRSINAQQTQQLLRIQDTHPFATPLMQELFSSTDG
# Nuclear receptor subfamily 1 group I member 2 (Homo sapiens), sequence (O75469 whole entry, looked up): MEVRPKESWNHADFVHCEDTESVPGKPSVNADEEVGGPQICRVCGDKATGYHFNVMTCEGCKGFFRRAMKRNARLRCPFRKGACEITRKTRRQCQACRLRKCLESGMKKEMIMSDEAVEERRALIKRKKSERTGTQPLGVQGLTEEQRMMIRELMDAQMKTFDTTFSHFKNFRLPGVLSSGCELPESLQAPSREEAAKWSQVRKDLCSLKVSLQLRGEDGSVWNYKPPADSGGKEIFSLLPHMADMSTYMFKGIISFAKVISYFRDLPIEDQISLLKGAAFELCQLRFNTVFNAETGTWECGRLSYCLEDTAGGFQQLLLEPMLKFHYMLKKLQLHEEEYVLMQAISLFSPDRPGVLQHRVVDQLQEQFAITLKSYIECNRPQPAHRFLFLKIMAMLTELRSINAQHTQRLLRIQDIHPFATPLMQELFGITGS
SMILES,Potency [1],Potency [2],Potency [3],Potency [4],Potency [5],Potency [6],Potency [7],outcome [8],outcome [9],Potency [10],Potency [11],Potency [12],outcome [13],Potency [14],Potency [15],outcome [16],max activation [17],Potency [18],Potency [19]
O=C(O)CO,inactive,inactive,inactive,inactive,inactive,inactive,inactive,inactive,inactive,inactive,inactive,inactive,inactive,inactive,inactive,–,–,–,–
CCOC(=O)C(C)O (stereo not drawn),inactive,inactive,inactive,inactive,inactive,inactive,inactive,–,–,inactive,inactive,inactive,inactive,inactive,inactive,inactive,–,–,–
O=[N+]([O-])C1(Br)COCOC1,inactive,inactive,inactive,inactive,inactive,inactive,inactive,inactive,–,–,inactive,54.5 µM (active),inactive,inactive,–,inactive,–,–,–
CC1CCc2nccnc21 (stereo not drawn),inactive,inactive,inactive,inactive,inactive,inactive,inactive,inactive,inactive,inactive,inactive,inactive,inactive,–,inactive,inactive,–,–,–
CC(=O)OCC(C)C,inactive,inactive,inactive,inactive,inactive,inactive,inactive,inactive,–,inactive,inactive,inactive,inactive,inactive,inactive,–,–,–,–
CC1CCCC(=O)C1=O (stereo not drawn),inactive,inactive,inactive,inactive,inactive,inactive,inactive,–,–,inactive,inactive,inactive,inactive,inactive,inactive,inactive,–,–,–
CC(C)(C(=O)c1cccnc1)c1cccnc1,inactive,inactive,inactive,–,inactive,inactive,inactive,inactive,inactive,inactive,inactive,inactive,inactive,inactive,inactive,inactive,-1.51%,inactive,inactive
Nc1ccn([C@H]2CS[C@@H](CO)O2)c(=O)n1,inactive,inactive,inactive,inactive,inactive,inactive,inactive,–,–,inactive,inactive,–,inactive,–,–,–,-3.24% and -0.136%,–,–
CCCCCCC(O)CCCCCCCCCCC(=O)OC (stereo not drawn),inactive,inactive,inactive,inactive,inactive,inactive,inactive,inactive,–,inactive,inactive,inactive,inactive,inactive,inactive,–,–,–,–
